Assay results reported in PubChem BioAssay (EPA / NIEHS).
Active and inactive are the calls of the source. The calls were made as follows: active = hit-call score of the fitted dose curve at least 0.9, where 1 is the maximum; inactive = score below 0.9.

read-out: not listed separately; experiment: BSK_hDFCGF_Proliferation: Cell Proliferation Assessment in the BioMAP Diversity Plus: hDFCGF Assay (AID 2283059); details: primary human foreskin fibroblasts;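 also: curves fitted for both rise and fall of signal versus DMSO baseline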
Outline: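 Sub-confluent human foreskin fibroblast cultures receive test chemical […]. Relative cell number is quantified by sulforhodamine B staining (0.1%, after 10% TCA fixation) at 560 nm, with bidirectional fitting referenced to DMSO.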

| Structure (SMILES) | outcome | AC50 |
| --- | --- | --- |
| Cn1cc[nH]c1=S | inactive | – |
| CC(C)CC(C)O (centres undefined) | inactive | – |
| O=C1CN(N=Cc2ccc([N+](=O)[O-])o2)C(=O)N1 | – | 30.6 µM (active) |
| OCc1ccccc1 | inactive | – |
| NC(=O)N(O)[C@@H]1COc2cc(OCc3ccccc3)ccc21 | inactive | – |
| C=CCc1cc(S(=O)(=O)c2ccc(O)c(CC=C)c2)ccc1O | – | 9.21 µM (active) |
| CC(C)C(=O)Nc1ccc([N+](=O)[O-])c(C(F)(F)F)c1 | inactive | – |
| CCn1nc(C)c2c1C(=O)NCC(c1ccc(O)cc1)=N2 | – | 11 µM (active) |
| COc1cc2c(c(OC)c1OC)-c1ccc(OC)c(=O)cc1[C@@H](NC(C)=O)CC2 | – | 1 µM (active) |
| CNC(C)=O | inactive | – |
| CCOC(N)=O | inactive | – |
| FC(F)=C(F)C(F)(F)C(F)(F)C(F)(F)C(F)(F)C(F)(F)C(F)(F)F | inactive | – |
| c1ccc2cc3ccccc3cc2c1 | inactive | – |
| CCCCOC(=O)c1ccccc1 | inactive | – |
| O=C(Cl)C(F)(F)C(F)(F)C(F)(F)C(=O)Cl | inactive | – |
| Cn1c(=O)c2[nH]cnc2n(C)c1=O | inactive | – |
| CCCOc1ccc(S(=O)(=O)N2CCN(CC)CC2)cc1-c1nc2c(CC)n(Cc3ccccn3)nc2c(=O)[nH]1 | inactive | – |
| CC(C)CCCCCCOC(=O)C1CCCCC1C(=O)OCCCCCCC(C)C (centres undefined) | inactive | – |
| COS(C)(=O)=O | inactive | – |
| O=C(O)[C@H](O)[C@@H](O)C(=O)O | inactive | – |
| Cc1nccn1-c1ccc(Sc2cccc(C3(C(N)=O)CCOCC3)c2)cc1 | – | 4.15 µM (active) |
| CCCc1ccccc1 | inactive | – |
| C[C@@H](Oc1ccc(CNC(=O)c2cccnc2Oc2ccc3c(c2)OCO3)c(F)c1)C(=O)O | inactive | – |
| Cc1ncc([C@@H](CCCCCCc2ccc3c(n2)NCCC3)CC(=O)O)cn1 | inactive | – |
| NNC(=O)c1ccncc1 | inactive | – |
| OC(CCl)CCl | inactive | – |
| OCCC(F)(F)C(F)(F)C(F)(F)C(F)(F)F | inactive | – |

read-out: Macrophage colony-stimulating factor (MCSF), CSF1 (gene 1435); experiment: BSK_hDFCGF_MCSF: BioMAP Diversity Plus: hDFCGF Assay for Macrophage colony-stimulating factor (MCSF) Biomarker Activity (AID 2283060); details: primary human foreskin fibroblasts; actives raise or lower the signal
Outline: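 ELISA read-out of M-CSF in human dermal foreskin fibroblast cultures, 24 h after chemical dosing; gain or loss of signal fitted bidirectionally relative to DMSO baseline.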

| Structure (SMILES) | outcome | AC50 |
| --- | --- | --- |
| Cn1cc[nH]c1=S | inactive | – |
| CC(C)CC(C)O (centres undefined) | inactive | – |
| O=C1CN(N=Cc2ccc([N+](=O)[O-])o2)C(=O)N1 | inactive | – |
| OCc1ccccc1 | inactive | – |
| NC(=O)N(O)[C@@H]1COc2cc(OCc3ccccc3)ccc21 | inactive | – |
| C=CCc1cc(S(=O)(=O)c2ccc(O)c(CC=C)c2)ccc1O | – | 27 µM (active) |
| CC(C)C(=O)Nc1ccc([N+](=O)[O-])c(C(F)(F)F)c1 | inactive | – |
| CCn1nc(C)c2c1C(=O)NCC(c1ccc(O)cc1)=N2 | – | 3.97 µM (active) |
| COc1cc2c(c(OC)c1OC)-c1ccc(OC)c(=O)cc1[C@@H](NC(C)=O)CC2 | inactive | – |
| CNC(C)=O | inactive | – |
| CCOC(N)=O | inactive | – |
| FC(F)=C(F)C(F)(F)C(F)(F)C(F)(F)C(F)(F)C(F)(F)C(F)(F)F | inactive | – |
| c1ccc2cc3ccccc3cc2c1 | inactive | – |
| CCCCOC(=O)c1ccccc1 | inactive | – |
| O=C(Cl)C(F)(F)C(F)(F)C(F)(F)C(=O)Cl | inactive | – |
| Cn1c(=O)c2[nH]cnc2n(C)c1=O | inactive | – |
| CCCOc1ccc(S(=O)(=O)N2CCN(CC)CC2)cc1-c1nc2c(CC)n(Cc3ccccn3)nc2c(=O)[nH]1 | inactive | – |
| CC(C)CCCCCCOC(=O)C1CCCCC1C(=O)OCCCCCCC(C)C (centres undefined) | inactive | – |
| COS(C)(=O)=O | inactive | – |
| O=C(O)[C@H](O)[C@@H](O)C(=O)O | inactive | – |
| Cc1nccn1-c1ccc(Sc2cccc(C3(C(N)=O)CCOCC3)c2)cc1 | inactive | – |
| CCCc1ccccc1 | inactive | – |
| C[C@@H](Oc1ccc(CNC(=O)c2cccnc2Oc2ccc3c(c2)OCO3)c(F)c1)C(=O)O | inactive | – |
| Cc1ncc([C@@H](CCCCCCc2ccc3c(n2)NCCC3)CC(=O)O)cn1 | inactive | – |
| NNC(=O)c1ccncc1 | inactive | – |
| OC(CCl)CCl | inactive | – |
| OCCC(F)(F)C(F)(F)C(F)(F)C(F)(F)F | inactive | – |
